T cruzi growth-1: blocks T. cruzi growth in NIH3T3 culture; T. cruzi beta-gal in NIH3T3, GalScreen luminescence, 90 h; inhibition, % at 8.34 µM; 5.9% of 77,000 active; AID 624255;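 active = mean inhibition above about 93%, with at least 55% of replicates each passing it, limit read from the data, passing the limit was not always enough; inconclusive = only one of those two conditions holds; inactive = neither condition holds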
C diff growth: blocks growth of Clostridium difficile; Clostridium difficile clinical isolate growth, OD600, 24 h; hits give low values; growth activity, negative = inhibition, % at 16 µg/mL (by protocol); 0.25% of 86,000 active; AID 1259249;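 active = mean growth activity at or below -80% and every replicate also at or below -80%; inconclusive = mean at or below -80% but some replicate above -80%; inactive = mean growth activity above -80%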;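 also: 0% = DMSO wells and -100% = levofloxacin 16 µg/mL wells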
Pf Dd2 growth: blocks growth of Plasmodium falciparum Dd2 parasites; activity change, % at 10 µM; AID 1159554; 2.3% of 94,000 active; P. falciparum Dd2 growth, SYBR Green, 72 h; hits give low values; in the data active = activity change below about -80%; inconclusive = no clear call, values can overlap the other calls
T cruzi growth-2: inhibitors of T. cruzi proliferation; T. cruzi beta-gal in NIH3T3, GalScreen luminescence, 90 h; inhibition, % at 8.35 µM; AID 651739; 72% of 5,600 active; shares compounds with T cruzi growth-1;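 active = mean replicate inhibition above about 95% and at least 55% of replicates individually reaching it, limit read from the data; inconclusive = only one of the two criteria is met; inactive = neither criterion is met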
T cruzi growth-3: blocks T. cruzi growth in NIH3T3 host cells | inhibition, % at 2.09 µM | shares compounds with T cruzi growth-1 | 21% of 5,600 active | T. cruzi beta-gal in NIH3T3, GalScreen luminescence, 90 h | AID 651740;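 active = mean inhibition above about 95%, with at least 55% of replicates also reaching it, limit read from the data; inconclusive = meets just one of the two conditions; inactive = meets neither condition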;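 also: plate controls were neutral control median for no effect and positive control median for full effect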
NIH3T3 tox: kills mouse NIH/3T3 fibroblasts | AID 651742 | shares compounds with T cruzi growth-1 | 14% of 5,600 active | NIH/3T3 viability, CellTiter-Glo ATP luminescence, 90 h | cytotoxicity (signal decrease), % at 8.35 µM;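 active = mean signal decrease across replicates above about 35% based on untreated-well scatter, with enough replicates individually passing, limit read from the data; inconclusive = no rule stated though some were filed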;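 also: 0% = median of neutral control wells and 100% = median of positive control wells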
3T3 cytotox 2: NIH/3T3 (mouse) viability loss; shares compounds with T cruzi growth-1; 56% of 5,600 active; AID 651744; inhibition, % at 24.9 µM; NIH/3T3 viability, CellTiter-Glo ATP luminescence, 90 h;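 active = mean loss of cell viability signal at or above a set limit, and enough replicates individually reaching it; inconclusive = meets only the mean limit or only the replicate share; inactive = meets neither condition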;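 also: 0% = median of neutral control wells and 100% = median of positive control wells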
* marks the source's active call; other numbers are inactive results; ? = inconclusive; . = not tested or not shown; ! = not confirmed by another sample. In the library only some 6.7% were active in any assay of this set; here they are far more common.

SMILES	T cruzi growth-1	C diff growth	Pf Dd2 growth	T cruzi growth-2	T cruzi growth-3	NIH3T3 tox	3T3 cytotox 2
CO[C@@H]1CN(C)C(=O)c2cc(NC(=O)C3CCC3)ccc2OC[C@@H](C)N(Cc2ccncc2)C[C@H]1C	8	1	0	.	.	.	.
C[C@@H]1CN([C@@H](C)CO)S(=O)(=O)c2ccc(C3=CCCCC3)cc2O[C@@H]1CN(C)C(=O)Cc1ccncc1	97*	-2	-68	89	59	19	32*
CC(C)NC(=O)N1CCCCN2[C@H](CO)[C@H](c3ccc(C#Cc4ccccc4)cc3)[C@@H]2C1	115*	-8	-66	109*	56	42*	62*
COc1cccc(-c2ccc([C@H]3[C@@H](CO)N4CCCCN(C(=O)c5ccc6c(c5)OCO6)C[C@H]34)cc2)c1	110*	2	-18	105*	87	33	106*
C[C@H](CO)N1C[C@H](C)[C@H](CN(C)Cc2ccc(C(=O)O)cc2)OCc2cnnn2CCCC1=O	.	-2	28	.	.	.	.
C[C@@H]1CN([C@H](C)CO)C(=O)c2cc(NS(=O)(=O)c3ccccc3)ccc2O[C@@H](C)CCCCO[C@@H]1CN(C)S(=O)(=O)c1ccc(Cl)cc1	?	1	-74	.	.	.	.
CCCC#Cc1ccc([C@@H]2[C@@H](CO)N3CCCCN(S(C)(=O)=O)C[C@H]23)cc1	11	-1	20	.	.	.	.
COc1ccc(S(=O)(=O)Nc2ccc3c(c2)C(=O)N([C@@H](C)CO)C[C@H](C)[C@H](CN(C)S(=O)(=O)c2ccc(OC)cc2)OCCCC[C@@H](C)O3)cc1	93*	-3	-65	106*	80	16	23
O=C(C[C@@H]1C=C[C@@H](NC(=O)C2CCOCC2)[C@H](CO)O1)Nc1ccccc1	.	3	23	.	.	.	.
Cc1cccc(S(=O)(=O)N2CCCCN3[C@H](CO)[C@@H](c4ccc(-c5ccccc5)cc4)[C@@H]3C2)c1	105*	-6	-57	99*	64	26	11
C[C@H](CO)N1C[C@H](C)[C@H](CN(C)S(=O)(=O)c2cccs2)OCCCC[C@H](C)Oc2ccc(NC(=O)Nc3ccc4c(c3)OCO4)cc2C1=O	86*	-4	-31	106*	53	16	27*
COCCNC(=O)[C@@H]1[C@@H](CO)[C@@H]2Cn3c(ccc(-c4ccc(F)cc4)c3=O)[C@H]1N2C(=O)NC(C)C	20	-2	13	.	.	.	.
C[C@H](CO)N1C[C@H](C)[C@H](CN(C)Cc2cccnc2)Oc2cc(/C=C/c3ccccc3)ccc2S1(=O)=O	107*	13	-58	100*	97*	?	31*
COCC(=O)N1CC[C@@H]2[C@@H](CO)N(C)c3ccc(-c4ccccc4)cc3[C@@H]21	98*	-2	-37	104*	56	-27	-20
C[C@@H]1CN([C@H](C)CO)C(=O)c2cc(NC(=O)Cn3cnnn3)ccc2O[C@@H]1CN(C)Cc1ccc2c(c1)OCO2	-1	9	19	.	.	.	.
CC(C)C#Cc1ccc2c(c1)O[C@H](CN(C)C(=O)Cc1ccccn1)[C@H](C)CN([C@H](C)CO)S2(=O)=O	33	13	-22	.	.	.	.
Cc1ccc(S(=O)(=O)N(C)C[C@@H]2Oc3c(NC(=O)Nc4cccc5ccccc45)cccc3C(=O)N([C@@H](C)CO)C[C@H]2C)cc1	110*	-11	-67	-8	-14	-9	-9
CCc1cnc(N2[C@@H](C#N)[C@@H](c3ccc(C#CC(C)C)cc3)[C@@H]2CO)s1	97*	-5	-4	101*	108*	26	74*
CCCC(=O)Nc1ccc2c(c1)OC[C@H](C)N(C(=O)C1CCCC1)C[C@H](C)[C@@H](OC)CN(C)C2=O	6	.	-5	.	.	.	.
COc1ccc(-c2ccc([C@H]3[C@H](C#N)N(C(=O)C4CC4)[C@H]3CO)cc2)cc1	78	1	-42	.	.	.	.
CCCC#Cc1ccc([C@H]2[C@@H](C#N)N(C(=O)C3CCCC3)[C@H]2CO)cc1	98*	-2	-54	90	106*	1	43*
C/C=C/c1ccc([C@H]2[C@@H](CO)N(CC3CC3)[C@@H]2CNC(=O)NC(C)C)cc1	.	5	-6	.	.	.	.
COc1cccc(C#Cc2cnc3c(c2)C(=O)N([C@H](C)CO)C[C@@H](C)[C@@H](CN(C)C(=O)C2CCCCC2)O3)c1	90	-6	-62	.	.	.	.
C[C@@H]1CCCCO[C@@H](CN(C)S(=O)(=O)c2ccc(Cl)cc2)[C@H](C)CN([C@H](C)CO)C(=O)c2cc(NC(=O)Nc3ccc(C(F)(F)F)cc3)ccc2O1	70	14	-77	.	.	.	.
COc1ccccc1C#Cc1ccc([C@H]2[C@H](C#N)N(C(=O)C3CCCCC3)[C@H]2CO)cc1	.	43	-57	.	.	.	.
SMILES	T cruzi growth-1	C diff growth	Pf Dd2 growth	T cruzi growth-2	T cruzi growth-3	NIH3T3 tox	3T3 cytotox 2
C[C@@H]1CN([C@@H](C)CO)C(=O)c2cc(C#C[C@@H](C)O)cnc2O[C@H]1CN(C)C(=O)Nc1ccc(F)cc1	27	3	20	.	.	.	.
CC(C)NC(=O)N(C)C[C@@H]1OCCCC[C@H](C)Oc2ccc(NC(=O)Nc3ccc(C(F)(F)F)cc3)cc2C(=O)N([C@H](C)CO)C[C@@H]1C	100*	-5	-3	100*	1	12	14
C/C=C/c1ccc([C@H]2[C@@H](C#N)N(c3ncc(CC)s3)[C@H]2CO)cc1	101*	0	8	106*	100*	2	18
CN1C[C@@H]2[C@H](c3ccccc31)[C@H](CO)N2Cc1ccccc1F	-23	3	-29	.	.	.	.
C[C@H](CO)N1C[C@H](C)[C@@H](CN(C)Cc2ccccc2)OCCCC[C@H](C)Oc2ccc(N(C)C)cc2C1=O	100*!	-3	-13	32	1	-9	-3
CCC(=O)N1C[C@H](C)[C@@H](OC)CN(C)C(=O)c2ccc(NC(=O)C3CCOCC3)cc2OC[C@H]1C	21	0	2	.	.	.	.
CN1C(=O)c2cc(NC(=O)c3ccc(F)c(F)c3)ccc2OC[C@H]2O[C@@H](CC(=O)N[C@@H]3CCN(Cc4ccccc4)C3)CC[C@@H]21	98*	30	.	61	74	-2	7
C[C@H]1CN([C@@H](C)CO)S(=O)(=O)c2ccc(C3=CCCCC3)cc2O[C@H]1CN(C)Cc1cncnc1	78	5	-5	.	.	.	.
O=S(=O)(c1ccccc1)N1CCCCN2[C@H](CO)[C@H](c3ccc(C#Cc4ccccn4)cc3)[C@H]2C1	72	-3	-38	.	.	.	.
C[C@H](CO)N1C[C@H](C)[C@@H](CN(C)S(=O)(=O)c2cccs2)Oc2c(NS(C)(=O)=O)cccc2C1=O	-5	.	25	.	.	.	.

Assay outcomes as filed in PubChem BioAssay.
